Shown are actives, neighbours in structure and some others; about 6.1% of the full set was active somewhere.
DRD3 agonist: qHTS of D3 Dopamine Receptor Agonist: qHTS; AID 652048, 2013; 0.58% of 410,000 active; D(3) dopamine receptor (Homo sapiens), P35462; max activation, %; D3R DiscoveRx beta-arrestin cells, luminescence, 90 min; in the data active = max activation above about 30%
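Agonist mode: compounds and dopamine controls were applied to plated cells for 90 min at 37 degrees C after an overnight attachment at 1500 cells/well. Luminescent read-out followed 30 - 60 minutes at room temperature with DiscoveRx detection reagent.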
D3 antag: qHTS of D3 Dopamine Receptor Antagonist: qHTS; D(3) dopamine receptor (Homo sapiens), P35462; D3R cells, DiscoveRx beta-arrestin luminescence, antagonist mode; stronger effect = lower value; max response, negative = inhibition, %; 2.5% of 360,000 active; AID 652054, 2013; in the data active = max response below about -50%; inconclusive = no clear call, values can overlap the other calls
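Cells expressing the human receptor were seeded at 1500 cells/well, incubated overnight at 37 degrees C in 5% CO2, then exposed to library compounds with dopamine controls for 90 minutes at 37 degrees C before luminescent detection.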
D1 potentiator: Potentiators of Human D1 Dopamine Receptor: qHTS. D(1A) dopamine receptor (Homo sapiens), P21728. HEK293 TREx D1 cells, calcium flux, dopamine EC20 potentiation. potentiation, % at 10 µM. 0.036% of 360,000 active. AID 504651, 2011; in the data active = potentiation above about 30%
D1 ag: Allosteric Agonists of the Human D1 Dopamine Receptor: qHTS; activation, % at 2 µM; HEK293 T-REx D1 cells, calcium flux, agonist mode; 1% of 360,000 active; D(1A) dopamine receptor (Homo sapiens), P21728; in the data active = activation above about 30%
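Agonism was scored from calcium flux recorded over 180 s (1 read/s) after pintool compound addition, following a 10-cycle baseline. Cells were inducible force-coupled HEK293 TREx D1, plated overnight at 30 C and loaded with no-wash calcium dye.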
D1 antagonist: Antagonist of Human D 1 Dopamine Receptor: qHTS; 3.2% of 360,000 active; HEK293 TREx D1 cells, calcium flux, dopamine EC80; stronger effect = lower value; D(1A) dopamine receptor (Homo sapiens), P21728; activity change, negative = inhibition, % at 10 µM; in the data active = activity change below about -30%
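Using tetracycline-induced force-coupled D1 Hek293 cells and a calcium dye, signals were followed for 180 s after compound, then for 180 s after EC80 dopamine, to detect inhibitors.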
ERG Ets-DNA blk: qHTS for Small Molecule Inhibitors of the ERG Ets/DNA interaction. fluorescence polarization, His-ERG Ets domain / labelled DNA. Potency, µM (doses to about 76.9 µM), actives largely listed as inhibitors. 0.028% of 370,000 active; active = well fitted inhibition curve with a large enough effect in the polarisation, with a control signal flat; inconclusive = small, poorly fitted or top-dose-only effect, or effect the other way, or a change in a side signal; inactive = no such curve, though single readings can be large or run the other way; the % refers to the polarisation;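 note: polarization taken with two DNA probes labelled with fluorescein and Texas red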
Target sequence (P11308 whole entry, looked up, the tested form may be a part): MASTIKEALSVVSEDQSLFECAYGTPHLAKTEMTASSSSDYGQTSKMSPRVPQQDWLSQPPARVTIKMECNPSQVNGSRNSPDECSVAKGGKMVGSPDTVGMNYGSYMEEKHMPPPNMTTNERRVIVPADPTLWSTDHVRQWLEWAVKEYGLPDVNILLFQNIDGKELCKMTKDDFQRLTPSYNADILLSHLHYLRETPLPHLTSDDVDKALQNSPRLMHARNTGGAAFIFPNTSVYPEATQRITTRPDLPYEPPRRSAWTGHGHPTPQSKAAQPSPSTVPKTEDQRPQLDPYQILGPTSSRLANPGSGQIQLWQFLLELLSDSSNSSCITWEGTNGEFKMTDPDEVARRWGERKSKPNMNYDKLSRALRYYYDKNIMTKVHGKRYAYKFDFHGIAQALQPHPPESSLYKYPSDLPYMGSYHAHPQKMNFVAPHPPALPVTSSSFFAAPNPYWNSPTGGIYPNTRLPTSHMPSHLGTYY
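His-tagged ERG Ets domain (1 uM in the protein solution; 300mM KCl, 50mM Tris-HCl, 1mM EDTA, 1mM DTT, pH 7.5) received compound, then a probe mix of 5 nM fluorescein-DNA and 100nM Texas-615-DNA. Fluorescence polarization was read for both dyes.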
A number is an active result; n = inactive; u = inconclusive; x = no result given.

SMILES	DRD3 agonist	D3 antag	D1 potentiator	D1 ag	D1 antagonist	ERG Ets-DNA blk
CC(C)(C)n1nnnc1C(c1cccs1)N(Cc1cccnc1)Cc1ccccc1Cl (stereo not given)	n	-58	n	n	n	n
COc1cccc(CN(C)C(=O)c2ccc(Oc3ccccc3)cc2)c1OC	n	n	n	32	n	n
COc1ccc(C(=O)NCCn2cc(SCC(N)=O)c3ccccc32)cc1	n	n	n	n	n	n
COc1ccc([C@H]2CC(=O)C=C(c3ccc(CNC(=O)OC(C)(C)C)cc3)C2)cc1	49	n	n	n	n	n
Cc1nn(C(C)(C)C)c(OC(=O)c2cccs2)c1Sc1ccccc1	n	-53	n	n	n	n
O=C(O)C1CCCN1C(=O)c1cccs1 (stereo not given)	n	n	n	n	n	n
COc1ccc(NS(=O)(=O)c2cccc(NC(=O)COc3ccc(OC)cc3)c2)cc1	n	n	n	n	-33	n
CCc1cc2c(=O)n(Cc3ccco3)c(SCC(=O)NC3CCS(=O)(=O)C3)nc2s1 (stereo not given)	n	n	n	n	n	n
Cc1nc(NCc2ccc3c(c2)OCO3)c2oc3ccccc3c2n1	n	n	n	n	n	x
CCOc1ccc2nc(SCC(=O)NCc3ccc(S(N)(=O)=O)cc3)sc2c1	n	n	n	n	n	n
CCCCNS(=O)(=O)CCNCc1ccco1	43	n	x	x	x	n
Cc1ccc(C(=O)C(C)OC(=O)CCN=C2NS(=O)(=O)c3ccccc32)cc1 (stereo not given)	n	n	n	n	-39	n
Cc1oc2ccc(O)c(CN(C)Cc3ccccc3)c2c1C(=O)Nc1ccccc1	n	x	n	n	-44.4	n
COc1ccc(Br)cc1CNc1ccc(O)cc1	n	-66	n	n	n	n
Cc1cccc(N2CCN(C(=O)c3ccccn3)CC2C)c1 (stereo not given)	n	n	n	n	n	n
CC(C)(C)S(=O)N1Cc2cc(C(=O)NCc3ccc(Oc4ccccc4)cc3)nc(-c3cccc(-c4cc5ccccc5o4)c3)c2[C@@H]1CCO (stereo not given in full)	n	n	x	x	x	x
CCn1cc(/C=C/c2cc[n+](C)cc2)c2ccccc21	n	n	n	69.1	n	n
CCCCCCC1CC(CSC(=N)N)OC1=O (stereo not given)	n	-59	n	n	n	n
Cc1ccc2c(c1)C(c1ccccc1)N(C(=O)c1ccc(S(=O)(=O)N3CCCCC3)cc1)CC(=O)N2 (stereo not given)	n	x	n	n	-48.0	n
CCc1ccccc1N1CSC2=C(C#N)C(c3cc(OC)c(OC)cc3OC)CC(=O)N2C1 (stereo not given)	n	-67.9	n	n	n	n
COc1ccc(/C=C/C(=O)NCc2cccnc2)cc1	n	n	n	n	-40	n
C/C(=C\c1ccccc1)CN1CCN(c2cccc(Cl)c2)CC1	n	-137	n	n	n	n
CSc1ccn(CCC(=O)O)c(=O)n1	n	n	n	n	n	n
COc1cc(NS(=O)(=O)c2ccc3oc(=O)c4ncn(C)c4c3c2)cc(OC)c1	n	x	n	n	n	n
N#CC1=C2SCC(O)(c3ccccc3)N2C(=O)CC1c1ccccc1F (stereo not given)	n	n	n	n	n	u
SMILES	DRD3 agonist	D3 antag	D1 potentiator	D1 ag	D1 antagonist	ERG Ets-DNA blk
CCOC(=O)CSc1nnc(-c2cccnc2)n1Cc1ccccc1	n	n	n	n	n	n
Cn1cnc([N+](=O)[O-])c1Sc1nc2ccccc2[nH]1	n	-54	n	n	n	n
O=C1C(Cl)=C(N2CCOCC2)C(=O)N1c1cccc(C(F)(F)F)c1	n	n	n	n	-34	n
CCCCSc1nc(O)c(C2OC(=O)c3c2ccc(OC)c3OC)c(=O)n1-c1ccccc1 (stereo not given)	n	u	n	n	-34	n
COc1ccc(OCC(=O)N2CCc3ccccc3C2)cc1	n	n	n	n	n	n
CC(=O)N(c1ccc2oc(=O)sc2c1)S(=O)(=O)c1cccs1	n	-51	n	n	n	n
OC1(c2ccccc2)CCN(Cc2ccccc2)CC1	n	-80	n	n	n	n
CC(C)CCNC(=O)C1CC(c2ccc(C(F)(F)F)cc2)=NO1 (stereo not given)	n	n	n	31.7	-42.0	n
CCN(C(=O)CSc1nnc(-c2cccc(Cl)c2)n1N)c1c(N)n(Cc2ccccc2)c(=O)[nH]c1=O	n	n	x	x	x	n
C=C(C)C(=O)Nc1cccc(C2=NOC3(C2)C[C@@H](C(N)=O)N(C(=O)c2ccc(OC)cc2)C3)c1 (stereo not given in full)	n	n	n	n	-33	n
O=C1NC2(CCCCCCC2)C(=O)N1Cc1ccc(F)cc1	n	n	n	n	n	n
Cc1nn2c(=O)cc(COc3ccc(/C=C(\C#N)C(=O)Nc4ccccc4C)cc3)nc2s1	n	x	n	n	n	n
COc1cccc(NC(=O)C2C3C=CC4(O3)C2C(=O)N(CCCN2CCC(C)CC2)C4C(=O)NC2CCCCC2)c1 (stereo not given)	n	n	n	n	n	n
CCC1CCCCN1S(=O)(=O)c1ccc(C(=O)Nc2nnc(-c3cccs3)o2)cc1 (stereo not given)	n	-75	n	n	n	n
COc1ccc(C(C)(C)C)cc1NC(=O)COC(=O)c1cnc(C)cn1	n	-64.7	n	n	n	n
COc1ccc2nc3ccccc3nc2c1	n	n	n	n	n	n
CCOC(=O)N1CCC(N2C(=O)c3ccccc3C2Nc2ccccc2C)CC1 (stereo not given)	n	n	n	n	-71	n
COc1ccc(CC(N)c2csc(Nc3cccc(OC)n3)n2)cc1 (stereo not given)	n	-83	x	x	x	x
O=[N+]([O-])c1ccc(NC(=S)NCCc2ccc(Cl)cc2)cc1	n	n	n	n	n	n

From PubChem BioAssay
